# A selection: hits, their analogues and other compounds. The true share with any hit is near 5.7%.
# ATXN viability = Viability Counterscreen for Primary qHTS for Inhibitors of ATXN expression | Potency, µM (highest dose often 56.7 µM), usual class: cytotoxic | S2 cells (HEK-293 line with an ATXN2-luciferase reporter) viability, CellTiter-Fluor protease fluorescence, 24 h | hit rate 0.49% among 400,000; note: potency is the fitted concentration of half-maximal effect; nearly all actives have a fitted effect of over 40% in size
# TGFb inhibitor = qHTS for Inhibitors of TGF-b | hit rate 1.2% among 410,000 | Potency, µM (doses to about 46.1 µM), for the others: at the top dose activity, negative = inhibition, actives largely listed as inhibitors | HepG2 CAGA-GFP TGF-b/SMAD3 reporter, GFP fluorescence, 18 h; TGF-beta stimulated, 500 pg/mL final; note: potency is the fitted concentration of half-maximal effect; % is set by controls: 0 for no effect and ±100 for the full control effect; nearly all actives have a fitted effect of over 65% in size
#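 First, reporter cells (HEPG2 CAGA-GFP) rested 2 h at 37 degrees C. Next, compounds were pinned in and TGF-beta added to 500 pg/mL final. After 18 h, GFP was imaged per cell and summed per well.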
# ATXN2 expr inh = Primary qHTS for Inhibitors of ATXN expression | HEK-293 ATXN2-luciferase reporter, luminescence, 24 h | Potency, µM (doses to about 57 µM), inactives show at the highest dose activity change, negative = inhibition, actives largely listed as inhibitors | hit rate 0.72% among 360,000 | AID 1745845, 2022; note: potency is the fitted concentration of half-maximal effect; % is set by controls: 0 for no effect and ±100 for the full control effect; nearly all actives have a fitted effect of over 55% in size
#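 ATXN2-luciferase reporter cells (luciferase flanked by upstream and downstream ATXN2 gene portions) were treated 24 h at 37 °C with compounds at up to 57 uM. SteadyGlo luminescence gave expression; GF-AFC fluorescence gave viability.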
# HepG2 viability = qHTS for Inhibitors of TGF-b: Cytotox Counterscreen; HepG2 CAGA-GFP viability, ATP luminescence, 18 h; Potency, µM (highest dose often 46.1 µM), for the others: at the top dose activity change, negative = cytotoxicity, usual class: cytotoxic; hit rate 0.76% among 410,000; AID 588856, 2011; note: potency is the fitted concentration of half-maximal effect
#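 CellTiter-Glo luminescence gave cytotoxicity after 18 hours at 37 degrees C. The cells were HepG2 CAGA-GFP in 1% FBS DMEM, stimulated with 500 pg/mL TGF-beta after compound addition. %Activity was normalised to no-cell wells (complete cell-killing) and DMSO (no toxicity), and curves were fitted and classified.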
# IL-1B inflam inh = qHTS for Inhibitors of Inflammasome Signaling: IL-1-beta AlphaLISA Primary Screen; activity change, % at 57.5 µM; hit rate 4.7% among 360,000; THP-1 LPS/ATP IL-1B secretion, AlphaLISA, 16 h; active compounds read low; in the data active = activity change below about -50%; inconclusive = mostly about -30% to -49%; note: % is set by controls: 0 for no effect and ±100 for the full control effect
#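 THP-1 cells pretreated 1 hr with compounds (up to 57.5 uM final), then stimulated with LPS (250 ng/mL final) plus ATP (1.25 mM final); secreted IL-1B measured by AlphaLISA after 16 hr, decreased signal indicating inhibition.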
# Active calls of the source: *; i = inactive; ? = inconclusive; nt = not tested or not shown; ! = not confirmed by another sample. Unless noted, calls come from the whole dose curve; as a rule, active = well fitted curve in the direction sought with a large enough effect; inconclusive = small, poorly fitted or top-dose-only effect, or another doubt; inactive = no such curve, though single readings can be large; an effect the other way counts as inactive or inconclusive.
SMILES,ATXN viability,TGFb inhibitor,ATXN2 expr inh,HepG2 viability,IL-1B inflam inh
CCCN1CCN(CCCNC(=O)c2cc3c(s2)-c2c(C)cccc2OC3)CC1,?,?,?,11µM*!,-14
NC1=NC[C@H](c2ccccc2)N1CCCCC1CCCCC1,?,?,-13%,-72%,-83*
O=C(OCCC12CC3CC(CC(C3)C1)C2)c1ccc(NCc2cc(O)ccc2O)cc1,nt,?,?,-90%,-121*
N#CC1=C(N)NC(=S)C(C(N)=O)C1c1ccc(Cl)cc1Cl (centres undefined),24µM*,?,?,7.1µM*,5
O=C(C[n+]1ccccc1Cl)c1ccc(F)cc1,nt,-5%,nt,-34%,nt
O=[N+]([O-])c1nn(-c2ccc3c(c2)OCCO3)n(O)c1=NCc1ccc(F)cc1Cl,i,2%,5%,-3%,-11
Cc1ccc(NC(=O)C2CCN(C(=O)c3cnn(-c4ccccc4)c3-n3cccc3)CC2)cc1,i,11µM*,-17%,-8%,nt
Cc1cccc(-c2noc(-c3c(C)noc3C)n2)c1,i,0%,22%,-168%,30
CCOC(=O)CCCCC(=O)c1[nH]c(=O)[nH]c1CSc1nc(C)cc(=O)[nH]1,i,0%,-2%,2%,?
Cc1ccc(NC(=O)C2CCN(C(=O)c3cnn(-c4ccccc4)c3-n3cccc3)CC2)cc1C,?,?,?,-29%,nt
CCc1ccccc1NC(=O)Cn1c(=O)n(Cc2ccc(OC)cc2)c(=O)c2oc3ccccc3c21,nt,0%,nt,-5%,nt
COc1ccc(OC)c2sc(N3CCN(C(=O)c4ccc5c(c4)CCCC5)CC3)nc12,?,?,?,-7%,nt
CSc1nnc(CNC(=O)/C=C/c2ccccc2Cl)n1-c1ccc(F)cc1,i,nt,nt,nt,nt
CCN(CC)CCCNC(=O)c1oc2ccc(S(=O)(=O)N3CC(C)CC(C)C3)cc2c1C (centres undefined),i,0%,-15%,-65%,-52*
Cc1c(Cl)cccc1N/C(=N/S(=O)(=O)c1cccs1)c1ccccc1,i,-27%,-16%,-19%,-24
COCC(=O)Nc1cc(C(=O)N2CCN(c3ccccc3)C(=O)C2)cc2nc(-c3ccccc3)n(C)c12,i,nt,nt,nt,nt
COc1ccccc1NC(=O)N1CCN(c2ccc3nnc(-c4ccc(F)cc4)n3n2)CC1,nt,?,18µM*!,-21%,-52*
O=C(c1ccc(Cl)c(Cl)c1)N1CCC(=O)N([C@H](COCc2ccc(Cl)cc2)Cc2ccccc2)CC1,?,nt,?,nt,-67*
COC(=O)C1CCCCN1Cc1ccc2c(c1)CN(C(=O)c1ccc(F)cc1)CCO2 (centres undefined),i,nt,nt,nt,nt
COc1ccc(N2CCN(C(=O)c3cnn(-c4ccc(F)cc4)c3-n3cccc3)CC2)cc1,i,1%,6%,5%,nt
Cc1ccccc1OCCn1cc(C=O)c2ccccc21,i,?,-6%,-34%,-53*
Cc1ccc(C2=NN(C(=O)c3cccs3)C(c3ccccc3O)C2)cc1 (centres undefined),i,?,16%,-100%,-26
COc1cc2ccc(C(C)=O)cc2cc1OC,i,9%,nt,-49%,-30
Cc1cc(C2=NNC(=NC3CC3)SC2)c(C)n1-c1ccccc1,i,?,nt,-34%,-7
COc1cccc(NC(=O)CN(C)C(=O)c2cc(-c3ccc(F)cc3)nc3ccccc23)c1,?,-13%,-32%,-28%,-62*
SMILES,ATXN viability,TGFb inhibitor,ATXN2 expr inh,HepG2 viability,IL-1B inflam inh
CC(=O)N/C(=C/c1ccccc1)c1ccncc1,nt,-4%,nt,-22%,nt
Clc1ccc2c(NCc3ccccc3)ccnc2c1,i,?,?,-28%,-99*
COc1ccc(/C=C/C(=O)Nc2ccc(Cl)c(Cl)c2)cc1OC,nt,?,?,-46%,nt
CN(C)c1ccc(NC(=O)c2cccc(C(=O)Nc3ccc(N(C)C)cc3)n2)cc1,i,-3%,?,-50%,-56*
CC(C)c1ccc(C(=O)Nc2ccc(CN3CCOCC3)cc2)cc1,i,-7%,-18%,-22%,-55*
COc1ccc(CN2CCCC(n3cc(C(=O)N4CCCCC4)nn3)C2)c(OC)c1C (centres undefined),i,nt,nt,nt,nt
N#CN=c1snc(-c2ccccc2)n1-c1ccc(Br)cc1,nt,-6%,nt,0%,nt
CC12CCC(=O)N1C(C(=O)Nc1nc3ccc(Cl)cc3s1)CS2 (centres undefined),i,-26%,10%,-22%,-84*
Cc1nc2ccc(Br)cc2c2c1CC(CBr)O2 (centres undefined),i,3%,-19%,0%,-74*
COc1ccc2sc3ccccc3c(=O)c2c1,i,-23%,31%,-21%,-1
CC(C)c1ccc(NC(=O)[C@H]2O[C@@H]3OC(C)(C)O[C@@H]3[C@H]3OC(C)(C)O[C@H]32)cc1,i,?,32%,-9%,nt
O=C(Nc1ccc2c(c1)oc1ccc(S(=O)(=O)N3CCCC3)cc12)C1CC1,i,-2%,-19%,-23%,-57*
O=C(Nc1ccc(Br)cc1F)c1ccc2nc(CCc3ccccc3)oc2c1,i,21%,23%,0%,nt
CC(Nc1cc(N2CCN(S(C)(=O)=O)CC2)ccc1[N+](=O)[O-])c1ccccc1 (centres undefined),i,5%,-4%,10%,-52*
Cc1nc2c(C(=O)N(C)Cc3ccccc3)c[nH]n2c(=O)c1Cc1ccc(Cl)cc1,i,?,-31%,-31%,nt
CC(C)C[C@H]1CNC(=O)C(=O)N1C[C@@H]1CCCN1C[C@H](Cc1ccccc1)N1C[C@H](CC(C)C)N(CCc2ccccc2)C(=O)C1=O,?,nt,-17%,nt,?
COCCNC(=O)C(c1cccs1)N(Cc1cccs1)C(=O)Cn1nnc2ccccc21 (centres undefined),i,0%,6%,1%,37
COc1ccc(C2CC(c3ccc(Cl)cc3)=NN2c2ccc(S(N)(=O)=O)cc2)cc1 (centres undefined),nt,?,0%,18µM*,-18
Brc1cccc[n+]1CCCC[n+]1ccccc1Br,nt,8%,nt,-16%,nt
CC(C)(C)c1ccc(C(=O)Nc2ccc(S(N)(=O)=O)cc2)cc1,i,?,11%,-46%,-76*
CC(NC(=O)c1ccc(C(=O)c2ccccc2)cc1)c1ccc(S(N)(=O)=O)cc1 (centres undefined),i,-9%,-8%,-12%,-52*
O=C(NCc1ccco1)c1ccc(Cn2cc([N+](=O)[O-])cn2)o1,i,8%,-6%,-9%,-12
O=C(Nc1nnc(S(=O)(=O)N2CCc3ccccc32)s1)c1cccc(Cl)c1,i,7.9µM*,?,-46%,nt
O=C(CN1CCN(Cc2ccc(Cl)cc2)C1=O)NCCCN1CCN(c2ccc(F)cc2)CC1,i,1%,-35%,-57%,-70*
O=C(Nc1ccc2c(c1)OCO2)N1CCN(c2ncc(C(F)(F)F)cc2Cl)CC1,i,-2%,-18%,-22%,-61*
